From PubChem BioAssay (Tox21) come the findings set out here.

Unmarked numbers belong to inactive results. Records with an inconclusive call do not appear. Active and inactive are the calls of the source. Unless noted, the call rests on the fitted dose curve; in most records, active means well fitted curve in the direction sought with a large enough effect in the repeat runs; inconclusive means weak or mixed curves; inactive means no such curve, though single readings can be large; an effect the other way counts as inactive or inconclusive.

A short description of test [1]: qHTS assay to identify small molecule antagonists of the estrogen related receptor signaling pathway with the pleiotropic PPARgamma coactivator (PGC) from Tox21 10K library - cell viability counter screen (AID 1224840; active means well fitted cell-killing curve with a large enough effect in the repeat runs, not every such curve was filed as active; further: nearly all actives have a fitted effect of over 40% in size; further: potency means the concentration at half of the fitted maximal effect). The method, boiled down:
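Viability counter screen, PGC/ERR cells: 17.5 h compound exposure at 37 C, CellTiter-Fluor fluorescence endpoint.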
A general note: qHTS replaces the single test concentration by a dilution series.

The nature of test [2]: qHTS assay to identify small molecule agonists of the estrogen related receptor signaling pathway with the pleiotropic PPARgamma coactivator (PGC) from Tox21 10K library (AID 1224842). Further: nearly all actives have a fitted effect of over 15% in size. The method, boiled down:
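PGC/ERR reporter cell line, 2,000 cells per well, incubated 6 h at 37 C before 23 nL compound in DMSO was added. After 18 h at 37 C, One-Glo luminescence read following 30 min at room temperature.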

Test [3] deals with Thyrotropin receptor (Homo sapiens) (UniProt P16473). Briefly: qHTS assay to identify small molecule agonists of the thyroid stimulating hormone receptor (TSHR) signaling pathway (AID 1224843; calls by dose curve; further: nearly all actives have a fitted effect of over 45% in size). The method, boiled down:
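HEK293/TSHR, 800 cells/well; cpd 30 min RT; add cAMP-d2 + anti-cAMP-cryptate, 1 h RT; fluorescence read on plate reader. 15-pt titration, n=3.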

The nature of test [4]: qHTS assay to identify small molecule agonists of the hypoxia (HIF-1) signaling pathway - cell viability counter screen (AID 1224844; calls by dose curve; further: nearly all actives have a fitted effect of over 50% in size). The method, boiled down:
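Same wells as the HIF-1 reporter screen; ME-180 cells carrying HRE-bla, 17 hr treatment at 37C; CellTiter-Glo luminescence read after 30 min at room temperature.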

Test [5] is described as follows: qHTS assay to identify small molecule agonists of H2AX (AID 1224845; active means well fitted activation curve with a large enough effect in the signal ratio in the repeat runs, not every such curve was filed as active; the % refers to the signal ratio). The gist of the method: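 Wild-type CHO-K1 cells, plated overnight, exposed 3hr at 37C to 15 concentrations (0.76% DMSO final). Lysed, then HTRF anti-pH2AX (S139) cryptate and anti-H2AX-d2 antibodies, 24 hr room temperature; 665/620 nm emission read.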
Test [6] can be described thus: qHTS assay to identify small molecule agonists of H2AX - cell viability counter screen (AID 1224847; calls by dose curve; further: nearly all actives have a fitted effect of over 30% in size; further: potency means the concentration at half of the fitted maximal effect; on activity change, negative = cytotoxicity: top concentration of the series differs between compounds). The method, boiled down: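 Cytotoxicity counter screen in wild-type CHO-K1 cells: a 3 hr compound treatment at 37C across 15 concentrations, followed by CellTiter-Glo luminescence to gauge viable cells.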
The nature of test [7]: qHTS assay to identify small molecule antagonists of the estrogen related receptor (ERR) signaling pathway from Tox21 library (AID 1224848). Further: nearly all actives have a fitted effect of over 50% in size. Further: potency means the concentration at half of the fitted maximal effect. The method, boiled down: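 Compounds dissolved in DMSO are pin-transferred onto ERR reporter cells (2,000 per well) that have settled for 6 h at 37 C. Plates then incubate 18 h at 37 C before ONE-Glo luciferase reagent and a luminescence read 30 min later.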

Test [8] is described as follows: qHTS assay to identify small molecule agonists of the estrogen related receptor (ERR) signaling pathway from Tox21 library (AID 1224849; calls by dose curve; further: nearly all actives have a fitted effect of over 15% in size). The settings on record: ERR reporter cell line, ONE-Glo luciferase, 18 h; at 92.4 µM (top of the series) unless noted. The gist of the method:
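Reporter cells (ERR, NTP source) treated with Tox21 10K compounds 18 h, 37 C. Readout: ONE-Glo luminescence, 30 min RT.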

Test [9] can be described thus: qHTS RealTime-Glo MT Cell Viability Assay in HepG2 cells - 24 hour (AID 1224867). Further: nearly all actives have a fitted effect of over 50% in size. Further: potency means the concentration at half of the fitted maximal effect. The gist of the method: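 Compound treatment began 5 h after plating HepG2 cells (600/well) with NanoLuc luciferase and prosubstrate. Plates stayed at 37 C for 40 h; luminescence was captured at six time points, 0 h through 40 h.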
The nature of test [10]: A CellTox Green Cytotoxicity Assay to monitor cytotoxicity in HEK293 cells - 0 hour (AID 1224869). Further: nearly all actives have a fitted effect of over 50% in size. The gist of the method: (§1)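 Homogeneous no-lysis format: HEK293 cell suspension mixed with CellTox Green reagent, seeded, incubated 5 h at 37 C/5% CO2, then dosed by pintool with compound in DMSO.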
Test [11] is described as follows: qHTS RealTime-Glo MT Cell Viability Assay in HepG2 cells - 40 hour (AID 1224870). Further: nearly all actives have a fitted effect of over 50% in size. Further: potency means the concentration at half of the fitted maximal effect. The gist of the method: (§2)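 HepG2 cells (600/well) mixed with RealTime-Glo MT reagent, settled 5 h at 37 C/5% CO2 before compound addition. Nonlytic NanoLuc luminescence from viable-cell prosubstrate reduction read repeatedly during 40 h treatment at 37 C.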
A short description of test [12]: qHTS RealTime-Glo MT Cell Viability Assay in HepG2 cells - 8 hour (AID 1224873). Further: nearly all actives have a fitted effect of over 55% in size. The method, boiled down:
as §2

A short description of test [13]: qHTS RealTime-Glo MT Cell Viability Assay in HEK293 cells - 40 hour (AID 1224874). Further: nearly all actives have a fitted effect of over 50% in size. Further: potency means the concentration at half of the fitted maximal effect. The settings on record: RealTime-Glo luminescence; max response: stronger effect = lower value. The method, boiled down: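 Measured as luminescence from the same continuously cultured HEK293 wells at successive time points (0, 8, 16, 24, 32, 40 h) after compound addition. Reagent present from seeding; dosing at 5 h; incubation 37 C.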

A short description of test [14]: A CellTox Green Cytotoxicity Assay to monitor cytotoxicity in HEK293 cells - 24 hour (AID 1224875). Further: nearly all actives have a fitted effect of over 45% in size. Further: potency means the concentration at half of the fitted maximal effect. The gist of the method: as §1
The nature of test [15]: qHTS assay to identify small molecule antagonists of the estrogen related receptor signaling pathway with the pleiotropic PPARgamma coactivator (PGC) from Tox21 10K library (AID 1224841; call rule not given here). The method, boiled down:
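In the PGC/ERR line, DMSO solutions of test chemicals are pin-delivered to 2,000 cells/well six hours after dispensing. Following eighteen hours' incubation, One-Glo reagent is added and luminescence recorded.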

Test [16] is described as follows: qHTS assay to identify small molecule agonists of the hypoxia (HIF-1) signaling pathway (AID 1224846; active means well fitted activation curve with a large enough effect in the signal ratio in the repeat runs, not every such curve was filed as active; the % refers to the signal ratio). The method, boiled down: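 In ME-180 cells bearing an HRE-bla construct, 17 h treatment with DMSO-dissolved compounds at 37C was followed by CCF4-AM loading to quantify reporter induction.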
Test [17] is described as follows: A CellTox Green Cytotoxicity Assay to monitor cytotoxicity in HEK293 cells - 40 hour (AID 1224871). Further: nearly all actives have a fitted effect of over 45% in size. Further: potency means the concentration at half of the fitted maximal effect. The gist of the method:
as §1

Test [18] can be described thus: A CellTox Green Cytotoxicity Assay to monitor cytotoxicity in HepG2 cells - 16 hour (AID 1224876). Further: nearly all actives have a fitted effect of over 45% in size. Further: potency means the concentration at half of the fitted maximal effect. The method, boiled down:
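Fluorescent DNA-binding dye, 600 HepG2 cells/well, 5 h preincubation then compound in DMSO; same plates read at 0–40 h, 37 C.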

The nature of test [19]: qHTS RealTime-Glo MT Cell Viability Assay in HEK293 cells - 32 hour (AID 1224868). Further: nearly all actives have a fitted effect of over 50% in size. Further: potency means the concentration at half of the fitted maximal effect. On activity change, negative = cytotoxic: top concentration of the series differs between compounds. The gist of the method:
(§3)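 Quantitative high-throughput screen of the Tox21 10K library in HEK293: cells and RealTime-Glo reagents plated together, compound added at 5 h, luminescence monitored through 40 h at 37 C.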

Test [20] in a line: qHTS RealTime-Glo MT Cell Viability Assay in HEK293 cells - 16 hour (AID 1224872). Further: nearly all actives have a fitted effect of over 50% in size. Further: potency means the concentration at half of the fitted maximal effect. On activity change, negative = cytotoxicity: top concentration of the series differs between compounds. The gist of the method:
as §3
On the % scale 0 is the no-effect control and ±100 the full control effect.

Thyrotropin receptor (Homo sapiens), sequence (P16473 whole entry, looked up): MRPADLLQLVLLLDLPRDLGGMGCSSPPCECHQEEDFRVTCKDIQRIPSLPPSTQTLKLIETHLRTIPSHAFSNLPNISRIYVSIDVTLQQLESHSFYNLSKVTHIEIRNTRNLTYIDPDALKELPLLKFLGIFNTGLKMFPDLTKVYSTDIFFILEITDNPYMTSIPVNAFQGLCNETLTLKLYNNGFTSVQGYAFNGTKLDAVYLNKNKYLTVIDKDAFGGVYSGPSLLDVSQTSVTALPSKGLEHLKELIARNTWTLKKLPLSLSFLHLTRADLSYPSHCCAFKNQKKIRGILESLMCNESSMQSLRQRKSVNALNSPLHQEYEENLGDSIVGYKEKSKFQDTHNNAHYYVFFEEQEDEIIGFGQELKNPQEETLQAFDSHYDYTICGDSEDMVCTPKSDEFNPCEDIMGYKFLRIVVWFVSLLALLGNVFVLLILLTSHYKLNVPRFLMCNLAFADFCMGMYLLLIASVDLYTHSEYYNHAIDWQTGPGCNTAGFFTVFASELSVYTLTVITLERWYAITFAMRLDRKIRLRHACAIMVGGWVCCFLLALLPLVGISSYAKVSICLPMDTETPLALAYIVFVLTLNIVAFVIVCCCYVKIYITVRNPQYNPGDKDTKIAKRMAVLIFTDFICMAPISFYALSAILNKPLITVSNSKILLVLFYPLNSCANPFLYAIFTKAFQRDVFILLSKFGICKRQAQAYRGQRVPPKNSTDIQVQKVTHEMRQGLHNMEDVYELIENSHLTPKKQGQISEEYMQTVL

For `O=S(=O)(c1ccc(OCc2ccccc2)cc1)c1ccccc1O`, the Potency result in test [1], in test [2], in [3], in [4], in test [5] and in test [9] was “inactive” in each case. Besides, the Potency result in [10], in test [11], in test [12] and in [14] was “inactive” each time. In addition, the Potency in test [6] was 45 µM (active); in test [7], 19.3 µM (active); in test [13], 19.5 µM (active). The activity change, positive = activation in [8] is -29%.
Consider `CCCCCCCCCCCCN1CCCC1=O`, for which the Potency entry in test [1], in [15], in test [2], in [5], in [10] and in [11] was “inactive” each time.
In the case of `O=C1c2ccccc2C(=O)c2c(Cl)cccc21`, the Potency entry in test [1], in [15], in test [3], in [16], in test [7] and in test [9] was “inactive” throughout. Further, the Potency result in [10], in test [11], in test [17], in test [12], in [14] and in [18] was “inactive” each time.
As for `N#CCCOCCC#N`, the Potency result in test [1], in test [2], in [4], in test [5], in test [16] and in test [6] was “inactive” each time. Besides, the Potency result in [7], in test [9], in test [19], in [10], in test [17] and in test [20] was “inactive” in each case. The Potency entry in [12], in [14] and in test [18] was “inactive” in each case. Moreover, the max response in test [13] was 2.28%.
Turning to `COc1cccc(-c2ccc(/C=C\CN3CCCCCC3)cc2Cl)c1`, the Potency in test [1] was 54.2 µM (active); in [6], 89.3 µM (active); in test [9], 43.4 µM (active); in test [19], 43.4 µM (active); in test [11] it was 43.4 µM (active); in test [17], 43.4 µM (active). Besides, the Potency was 43.4 µM (active) in test [20], 43.4 µM (active) in test [13], 48.7 µM (active) in test [14] and 43.4 µM (active) in [18]. Besides, the Potency result in test [15], in [2] and in [10] was “inactive” in each case.
Take `Cc1cccc2c1ccc1ccccc12`: the Potency entry in [1], in test [2], in test [4], in test [5], in test [16] and in test [6] was “inactive” each time. For the same compound, the Potency result in [9], in [19], in test [10], in test [11], in [17] and in test [20] was “inactive” each time. Also, the Potency result in test [12], in test [14] and in test [18] was “inactive” throughout. Moreover, the Potency in test [7] is 24.3 µM (active). For the same compound, the max response in test [13] was -16.2%.
In the case of `CN[C@H]1CC[C@@H](c2ccc(Cl)c(Cl)c2)c2ccc(S(N)(=O)=O)cc21`, the Potency in test [1] is 61.1 µM (active); in test [6], 113 µM (active); in test [7], 61.1 µM (active); in test [9] it was 24.5 µM (active); in test [19], 19.5 µM (active); in test [11] it was 21.9 µM (active). Further, the Potency in test [20] is 24.5 µM (active); in [13] it was 19.5 µM (active); in [14] it was 21.9 µM (active); in [18] it was 43.6 µM (active). The Potency entry in test [2], in [16] and in test [10] was “inactive” each time. In addition, the activity change, positive = activation in test [8] was -79%.
On to `CCCCCCCCCCCCS(=O)(=O)Cl`, for which the viability change, negative = cytotoxic in test [1] is 3.05% [at 19 µM]; in test [12] it was -5.43% [at 15.8 µM]. Also, the activation is -1.12% [at 19 µM] in test [3] and 1.7% [at 15.8 µM] in test [16]. Further, the activity change, negative = cytotoxicity was -3.11% [at 15.8 µM] in test [4], 2.47% [at 31.6 µM] in test [6], 3.24% [at 15.8 µM] in [9] and 11.1% [at 15.8 µM] in test [20]. For the same compound, the activation (H2AX phosphorylation) in test [5] was 0.0057% [at 31.6 µM]. Besides, the activity change, negative = cytotoxic in test [19] is 18.8% [at 15.8 µM]; in test [11], 12.8% [at 15.8 µM]. For the same compound, the cytotoxicity in test [10] was 0.643% [at 15.8 µM]. The cytotoxicity increase is -2.77% [at 15.8 µM] in test [17] and -10.9% [at 15.8 µM] in test [18]. Further, in [13], the max response was 12.1%. Moreover, the activity change in test [14] is -0.292% [at 15.8 µM, stronger effect = higher value].
